# Cruzain Triton: cruzain (T. cruzi) inhibition with detergent. actives 0.43% (n = 200,000). Potency, µM, without a hit: max response, negative = inhibition, hits mostly inhibitors. P25779. purified cruzain, Z-FR-AMC fluorescence, 0.01% Triton;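 further: plate controls were neutral wells for no effect and buffer without enzyme for full effect; nearly all actives have a fitted effect of over 40% in size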
# Target sequence (P25779 123-467 limits assumed): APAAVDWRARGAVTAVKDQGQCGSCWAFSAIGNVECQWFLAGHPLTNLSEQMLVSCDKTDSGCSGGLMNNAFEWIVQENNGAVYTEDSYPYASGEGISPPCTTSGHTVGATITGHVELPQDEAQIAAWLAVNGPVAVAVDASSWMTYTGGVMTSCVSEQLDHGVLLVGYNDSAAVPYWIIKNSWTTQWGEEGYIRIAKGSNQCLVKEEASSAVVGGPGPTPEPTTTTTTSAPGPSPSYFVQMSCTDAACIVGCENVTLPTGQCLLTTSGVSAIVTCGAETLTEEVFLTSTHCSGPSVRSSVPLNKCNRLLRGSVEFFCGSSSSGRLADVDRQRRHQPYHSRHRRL
#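 Compounds were screened in titration against cruzain (1.5 nM) with 0.01% Triton X-100 to counter colloidal aggregation. Activity was the AMC fluorescence increase over 60 s after adding 2 uM Z-FR-AMC at pH 5.5.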
# Cruzain inh noDet: blocks cruzain activity in detergent-free assay. purified cruzain, Z-FR-AMC fluorescence, no detergent. Potency, µM, inactives show max response, negative = inhibition, hits mostly inhibitors. actives 2.3% (n = 200,000). AID 1476;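 further: plate controls were enzyme without inhibitor for no effect and buffer without enzyme for full effect; nearly all actives have a fitted effect of over 40% in size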
#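 Purified cruzain at 1.5 nM, pre-incubated 15 min with compound at room temperature in 100 mM sodium acetate pH 5.5, 5 mM DTT, 0.00005% Triton X-100. Reaction started with 2 uM Z-FR-AMC; AMC fluorescence increase over 60 s gives rate.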
# The depositor's hits bear a star; ? = inconclusive; ! = a repeat was not active. Most compounds without a hit are left out; they make up all but 2.4% or so of the library. The call rests on the fitted dose curve; in most records, active means well fitted curve in the direction sought with a large enough effect; inconclusive means small, poorly fitted or top-dose-only effect, or another doubt; inactive means no such curve, though single readings can be large; an effect the other way counts as inactive or inconclusive. Potency means the concentration at half of the fitted maximal effect.
SMILES,Cruzain Triton,Cruzain inh noDet
Cc1ccc(-c2ccc(=O)n(CCC(=O)NCCc3ccccc3)n2)cc1,-0.3%,2.9%
Cc1ccc(NC(=O)CSc2nc3ccc(NC(=O)c4ccco4)cc3s2)cc1,-6.3%,-5.6%
CCN(CC)c1ccc(-n2nc3cc(C)c(NC(=O)c4ccccc4F)cc3n2)cc1,-2.0%,3.7%
S=C(Nc1ccc(OCc2ccccc2)cc1)Nc1cccc(Cl)c1Cl,-4.8%,?
Cc1ccc(NC(=O)CC2S/C(=N/N=C/c3c[nH]c4ccccc34)NC2=O)cc1 (stereo not given),-14.7%,20µM*
COc1cc(NC(=O)CSc2nc3nc(C)c(Cc4ccccc4Cl)c(C)n3n2)cc(OC)c1,0.9%,-9.0%
CCc1ccc(NC(=O)CC2C(=O)N(c3ccc(OC)cc3)C(=O)N2Cc2ccc(OC)cc2)cc1 (stereo not given),-2.4%,7.8%
COc1ccccc1-c1nc(C#N)c(N2CCN(Cc3ccccc3)CC2)o1,-18.8%,-2.0%
CCCC(=O)OC(C(=O)Nc1cc(C(F)(F)F)ccc1Cl)c1ccccc1 (stereo not given),-5.4%,19.3%
CSc1nnc(NC(=O)c2cc(=O)c3cc(C)c(C)cc3o2)s1,-1.7%,26.2%
N#Cc1cc2ccccc2nc1SCC(=O)Nc1ccc(S(=O)(=O)N2CCCC2)cc1,-4.5%,?
COc1ccc(NC(=O)c2cc(C)nc3ccccc23)cc1S(=O)(=O)Nc1ccccc1Cl,-6.9%,?
Cc1cccc(N=Nc2ccc(O)c3ncccc23)c1,1.9%,20µM*
COc1cccc(N2CCN(C(=O)CN3CCSc4ccc(S(=O)(=O)N(C)C)cc43)CC2)c1,-3.6%,?
CC(NC(=O)C12CC3CC(CC(C3)C1)C2)C(=O)N/N=C/C1=C(N2CCOCC2)C(=C\c2cccc([N+](=O)[O-])c2)/CC1 (stereo not given),-7.1%,-21.4%
COc1ccc(-c2nc(-c3cccc(C)c3)[nH]c(=O)c2C#N)cc1,-3.5%,10µM*
O=C(CSc1nc(Nc2ccccc2)c2ccccc2n1)c1ccc(Cl)cc1,-3.0%,?
Cc1ccc(S(=O)(=O)Nc2cc3c(cc2N2CCOCC2)n(C)c(=O)n3C)c(C)c1,-1.4%,?
CCOc1ccc(CNC(=O)c2ccc3nc(CC)c(CC)nc3c2)cc1,3.0%,-5.7%
CC(C)(C)OC(=O)N[C@@H](Cc1ccccc1)c1nnc(S(=O)(=O)Cc2cccc(F)c2)o1,12.6µM*,20µM*
CCN(CC)C(=S)SSC(=S)N(CC)CC,15.8µM*!,7.94µM*!
CN(C)c1ccc(C(CNC(=O)c2ccc(C(C)(C)C)cc2)N2CCCC2)cc1 (stereo not given),2.7%,11.5%
Cc1oc(C)c2c(=O)cc(-c3ccc4c(c3)OCO4)cc(OC(=O)c3cccc(Br)c3)c12,-3.0%,25.1µM*
CC(C)(C)c1cc[n+](/C(C(=S)NC2CC2)=C(/[O-])c2ccc(Cl)s2)cc1,-10.1%,-5.1%
CCOc1ccccc1CNC(=O)c1cc(-c2ccc(Cl)s2)nc2ccccc12,-4.2%,-8.7%
SMILES,Cruzain Triton,Cruzain inh noDet
CCc1cccc(NC(=O)CCS(=O)(=O)c2cc3c4c(c2)CCN4C(=O)CC3)c1,-1.8%,-4.0%
COc1ccc(C)cc1NC(=O)C(OC(=O)CNC(=O)c1cc(C)cc(C)c1)c1ccccc1 (stereo not given),8.91µM*,20µM*
O=C(Nc1ccc(CN2CCOCC2)cc1)c1ccc(-c2cc(Cl)ccc2Cl)o1,-19.1%,25.1µM*
O=C(COC(=O)c1cc(-c2ccc(Cl)s2)nc2ccccc12)NCc1ccco1,20µM*,13.0%
Cc1nc(NC(=O)COC(=O)CCc2nc3ccccc3s2)c(Cl)cc1Cl,-4.2%,-6.2%
Cc1cccc(OCC(=O)Nc2ccc(N3CCCC3)cc2)c1C,?,3.16µM*
Cc1ccc(-n2nnnc2SCC(=O)c2cc(C)n(CC3CCCO3)c2C)cc1 (stereo not given),-0.6%,12.1%
CCOc1ccccc1NC(=O)CN1C(=O)COc2ccc(S(=O)(=O)Nc3ccccc3)cc21,-3.2%,-20.6%
CCOc1ccc(N2CC(NC(=O)c3ccc(S(=O)(=O)N4CCOCC4)cc3)CC2=O)cc1 (stereo not given),-2.1%,14.2%
Cc1ccc(NC(=O)Cn2c(-c3nonc3N)nc3ccccc32)cc1Cl,-0.3%,7.94µM*
COc1ccc(CNC(=O)COC(=O)c2ccc3c(c2)OCCO3)cc1,0.3%,-1.3%
COc1ccccc1Nc1c2c(nc3ccc(NC(=O)c4ccc(N(C)C)cc4)cc13)CCCC2,-25.3%,?
Fc1ccccc1-n1[nH]nnc1=S,20µM*,12.6µM*
COc1ccc(OCC(=O)Nc2nc3ccccc3[nH]2)cc1,1.8%,-9.0%
COc1ccc(C(=O)N/N=C/c2ccc(OC(=O)c3ccccc3)cc2)cc1,0.2%,?
COc1ccc(-c2nc3sc(CCNC(=O)Cc4ccccc4)c(C)n3n2)cc1,-2.6%,4.6%
COc1ccc(Cn2c(CNS(=O)(=O)c3ccc(C)c(C)c3)nc3cccnc32)cc1,-5.9%,-10.8%

# Screening data as filed in PubChem.
